# Screening data as filed in PubChem.
# In the library only some 4.6% were active in any assay of this set; here they are far more common.
# TRHR agonist = activates the human TRH receptor | 360,000 tested, 0.18% active | AID 493084 | TRHR cells, calcium flux fluo-8, FDSS agonist mode | P34981 | activation, % at 2 µM
# Target sequence (P34981 whole entry, looked up): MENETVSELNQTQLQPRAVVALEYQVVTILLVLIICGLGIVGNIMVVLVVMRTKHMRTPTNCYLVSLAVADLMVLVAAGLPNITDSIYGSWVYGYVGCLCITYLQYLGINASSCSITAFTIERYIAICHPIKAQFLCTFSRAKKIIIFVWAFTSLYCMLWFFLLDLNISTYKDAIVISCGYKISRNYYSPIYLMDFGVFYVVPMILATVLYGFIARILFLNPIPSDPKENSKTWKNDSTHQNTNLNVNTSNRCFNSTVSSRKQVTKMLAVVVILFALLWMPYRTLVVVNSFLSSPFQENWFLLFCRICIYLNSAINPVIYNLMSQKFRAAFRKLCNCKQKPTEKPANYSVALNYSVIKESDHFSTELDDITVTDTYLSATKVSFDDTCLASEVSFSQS
#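 In this calcium-flux screen, cells bearing human TRHR are dye-loaded with fluo-8, baselined for 10 cycles, then exposed to library compounds; positive kinetic calcium responses during the agonist phase mark hits, with TRH as control.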
# Epigenetic derep = epigenetic control regulation, reporter derepression; AID 1865; Potency, µM (series often up to 53.9 µM), most hits filed as activators; murine LDR cells, GFP reporter derepression, 30 h; 280,000 tested, 0.2% active; active = well fitted activation curve with a large enough effect; inconclusive = small, poorly fitted or top-dose-only effect; note: nearly all actives have a fitted effect of over 60% in size
#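 Derepression of a silenced CMV-GFP reporter in murine LDR cells is scored by enumerating GFP-positive cells with a laser-scanning microplate cytometer after 30 hours of treatment at 37 C.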
# TRHR enhancer = allosteric enhancers of human TRH receptor. AID 493056. TRHR cells, fluo-8 calcium fluorescence, EC20 TRH enhancement. enhancement, % at 2 µM. 360,000 tested, 0.66% active. P34981; in the data active = enhancement above about 30%
#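 TRHR-expressing cells loaded with fluo-8 calcium dye were read kinetically (ex 480/em 530) during compound addition, then stimulated with an EC20 of TRH (10 nM final). Enhancement of the Gq-mediated intracellular calcium response was scored.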
# D1 antag = antagonists of human D1 dopamine receptor. 360,000 tested, 3.2% active. activity change, negative = inhibition, % at 10 µM. HEK293 TREx D1 cells, calcium flux, dopamine EC80; active compounds read low. P21728. AID 504652; in the data active = activity change below about -30%
#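 HEK293 T-REx cells expressing inducible, force-coupled D1 receptor; no-wash Ca dye, 30–90 min RT. Cmpd → 180 s read at 1 Hz → EC80 DA → 180 s read.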
# D1 agonist = agonists of human D1 dopamine receptor; P21728; activation, % at 2 µM; 360,000 tested, 1% active; HEK293 T-REx D1 cells, calcium flux, agonist mode
#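 Inducible HEK293 T-REx D1 cells, force-coupled to calcium signalling, were plated at 4000 cells/well with tetracycline and held overnight at 30 C. After no-wash calcium dye loading, compound-evoked calcium rise over 180 s flagged agonists.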
# D1 potentiator = enhances dopamine response at the human D1 receptor; P21728; HEK293 TREx D1 cells, calcium flux, dopamine EC20 potentiation; potentiation, % at 10 µM; 360,000 tested, 0.036% active; AID 504651; in the data active = potentiation above about 30%
# Hits are given with their value; – = inactive; ? = inconclusive; · = no result given; ! = not active in a repeat. Cut-off read from the data, not from the text of the source, unless noted: active = activation above about 30%; inactive = the rest.
SMILES,TRHR agonist,Epigenetic derep,TRHR enhancer,D1 antag,D1 agonist,D1 potentiator
CC(O)C(O)C(O)C(O)C1NCCS1 (centres undefined),–,–,–,-65.9,–,–
NS(=O)(=O)c1ccc(NC(=O)CSc2n[nH]c(=O)n2Cc2ccccc2)cc1,–,·,–,–,–,–
O=C(CSc1nnc(CNC(=O)c2ccc(F)cc2)o1)c1ccccc1,–,·,–,-31,–,–
COc1cc(C)c(CN2CCN(CC(=O)Nc3ccccc3C(=O)NC3CC3)CC2)cc1OC,–,·,–,-30.2,–,–
Cc1ccccc1CSCCNC(=O)CN(c1ccccc1)S(=O)(=O)N(C)C,–,–,–,–,–,–
Cc1ccc(NS(=O)(=O)c2ccc(C(=O)NCC(c3ccco3)N3CCCCC3)cc2)cc1 (centres undefined),–,·,–,–,38.6,–
COc1ccccc1CNC(=O)c1ccc(CS(=O)(=O)c2ccccc2C)o1,–,–,–,-38.2!,31.2!,–
O=C(NCCCCN1CCCC1)c1ccc(Cc2nc3ccccc3[nH]2)cc1,·,–,·,·,·,·
N#CN=C(N)c1ccccc1,–,–,–,-56!,–,–
Cc1nc(-c2ccc(Cl)cc2)sc1CCNC(=O)c1ccc(C(F)(F)F)cc1,–,–,–,–,–,–
CCO[C@H]1OC(C(=O)O)=C[C@@H](c2ccc3c(c2)OCO3)[C@@H]1CCCO,–,–,–,–,–,63
COc1ccc(N2CCN(C(=O)c3cnn(-c4ccc(OC)cc4)c3C3CCN(C(=O)OC(C)(C)C)CC3)CC2)cc1,–,–,–,-30.6,–,–
CCn1cc(C(=O)N(C)c2ccc(C(C)C)cc2)c2cc(OC)c(OC)cc2c1=O,–,–,–,–,–,–
Cc1ccc(C)c(C(=O)CSc2nc3cc(C(=O)NC4CCCC4)ccc3c(=O)n2CC2CCCO2)c1 (centres undefined),–,?,–,–,–,–
CCN1CCCC1CNCC(=O)Nc1ccc(OC(F)(F)F)cc1 (centres undefined),–,–,–,–,–,–
CCOC(=O)c1ccc(NC(=O)Nc2cccc(C)n2)cc1,–,–,–,–,–,–
COc1ccc(-c2noc(CCC(=O)NCc3ccc(OC)cc3OC)n2)cc1,–,–,–,–,–,–
O=[N+]([O-])c1cccc(P(=O)(O)c2cccc([N+](=O)[O-])c2)c1,–,–,31.3,–,–,–
CC(C)c1ccc(NC(=O)CCCN2C(=S)NC(C)(C)CC2C)cc1 (centres undefined),–,–,–,-33,–,–
CCc1noc(C)c1C(=O)N1CCN(S(=O)(=O)c2ccc(C)cc2C)CC1,–,·,–,–,–,–
Cc1ccc(-n2nc(C(=O)Nc3ccc(Br)cc3C)c(=O)n(C)c2=O)cc1,–,–,–,–,–,–
Cc1ccc(C(=O)Nc2nc(-c3ccccn3)cs2)s1,–,·,–,–,–,·
COc1cc(C(=O)NNC(=S)NC(=O)c2ccccc2C)cc(OC)c1OC,–,–,–,–,47.0,–
Cc1ccccc1Nc1nc(NCc2ccco2)c2ccccc2n1,–,–,–,-36,–,–
COc1cc(CNCc2cccs2)ccc1OCc1ccccc1,–,–,–,–,–,–
SMILES,TRHR agonist,Epigenetic derep,TRHR enhancer,D1 antag,D1 agonist,D1 potentiator
N#Cc1ccc(/C=C/C(=O)c2ccco2)cc1,–,–,–,–,–,–
CCCCNc1nc(-c2ccccc2)nc(-n2ccnc2)n1,–,–,–,-38.0,–,–
O=C(CN1C(=O)CC(c2ccccc2)Sc2ccccc21)Nc1cccc(Cl)c1 (centres undefined),–,–,–,–,–,–
Cc1ccc(OCC(=O)NNC(=S)NC(=O)C2CCCCC2)c(C)c1,–,·,–,–,47,–
Cc1c(C(=O)NC(C)c2ccccc2)sc2ncnc(N(C)C3CCCCC3)c12 (centres undefined),–,–,–,–,–,–
COc1ccc(-n2nc(-c3ccc(C)cc3)c3cnc4cc(F)c(F)cc4c32)cc1,–,–,–,–,–,–
COc1cccc(NC(=O)N2CCN(c3cccc(C)c3)C(C)C2)c1 (centres undefined),–,–,–,-83,–,–
